# Reference: the supplement of paper PMC8007513
# Where a name gives a salt, the structure may show the parent alone. ± gives the standard error. About 130 (10%) of roughly 1,300 compounds showed an effect of 50% or more. Many of the other results were omitted from the sample, so strong results are more common in it than they were.
# System: Trichoderma virens ATCC 9645
# Test: growth yield (OD600) with compound + IPBC relative to untreated control; higher = less growth inhibition
# Conditions: compound concentration: 100 uM, IPBC concentration: 200 ng/ml
# Method in brief: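 Trichoderma virens ATCC 9645 spores from 7-day potato dextrose agar plates were suspended in potato dextrose broth at 15,000 spores ml^−1. Aliquots of 100 μl with library compounds at 100 μM final, with or without a co-applied biocide at 200 ng ml^−1, were grown in 96-well plates at 30 °C. OD600 was read at 40 h and 72 h on a BioTek EL800. Growth is expressed relative to the control without either agent, as means of duplicate screens.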
SMILES,growth yield (40 h),growth yield (72 h)
COC(=O)C1=C(C)NC(C)=C(C(=O)OCC(C)C)C1c1ccccc1[N+](=O)[O-] (stereo not drawn) [Nisoldipine] + CCCCNC(=O)OCC#CI [3-iodo-2-propynyl butylcarbamate (IPBC)],41.3 ± 8.3%,34.71 ± 0.1%
CC(c1cc2ccccc2s1)N(O)C(N)=O (stereo not drawn) [Zileuton] + CCCCNC(=O)OCC#CI [3-iodo-2-propynyl butylcarbamate (IPBC)],89.1 ± 3.3%,90.8 ± 2.1%
CCCCc1oc2ccccc2c1C(=O)c1cc(I)c(OCCN(CC)CC)c(I)c1 [Amiodarone hydrochloride] + CCCCNC(=O)OCC#CI [3-iodo-2-propynyl butylcarbamate (IPBC)],2.06 ± 0.16%,2.41 ± 0.1%
C[N+]12CCC(CC1)C(OC(=O)C(O)(c1ccccc1)c1ccccc1)C2 (stereo not drawn) [Clidinium bromide] + CCCCNC(=O)OCC#CI [3-iodo-2-propynyl butylcarbamate (IPBC)],95.8 ± 11%,95.8 ± 6.6%
NCc1ccccc1CC(=O)N[C@@H]1C(=O)N2C(C(=O)O)=C(CSc3nnnn3CC(=O)O)CS[C@H]12 [Ceforanide] + CCCCNC(=O)OCC#CI [3-iodo-2-propynyl butylcarbamate (IPBC)],92.3 ± 5.6%,97.1 ± 2.1%
Clc1ccc(C(Cn2ccnc2)OCc2c(Cl)cccc2Cl)c(Cl)c1 (stereo not drawn) [Isoconazole] + CCCCNC(=O)OCC#CI [3-iodo-2-propynyl butylcarbamate (IPBC)],4.13 ± 0.64%,2.83 ± 0.32%
"NCC(O)c1ccc(O)cc1 (racemic) [(+,-)-Octopamine hydrochloride] + CCCCNC(=O)OCC#CI [3-iodo-2-propynyl butylcarbamate (IPBC)]",97.4 ± 12%,95 ± 4.6%
Clc1ccc(COC(Cn2ccnc2)c2ccc(Cl)cc2Cl)cc1 (stereo not drawn) [Econazole nitrate] + CCCCNC(=O)OCC#CI [3-iodo-2-propynyl butylcarbamate (IPBC)],3.18 ± 0.32%,2.73 ± 0.42%
O=[N+]([O-])O[C@@H]1CO[C@H]2[C@@H]1OC[C@@H]2O [Isosorbide mononitrate] + CCCCNC(=O)OCC#CI [3-iodo-2-propynyl butylcarbamate (IPBC)],88.2 ± 4%,91.3 ± 4.1%
O=C(NCCN1CCOCC1)c1ccc(Cl)cc1 [Moclobemide] + CCCCNC(=O)OCC#CI [3-iodo-2-propynyl butylcarbamate (IPBC)],81.6 ± 4.8%,89.7 ± 2%
CCOC(=O)C1=C(C)NC(C)=C(C(=O)OC)C1c1cccc([N+](=O)[O-])c1 (stereo not drawn) [Nitrendipine] + CCCCNC(=O)OCC#CI [3-iodo-2-propynyl butylcarbamate (IPBC)],79.58 ± 0.48%,85.7 ± 1.1%
CCCCc1ncc(/C=C(\Cc2cccs2)C(=O)O)n1Cc1ccc(C(=O)O)cc1 [Eprosartan mesylate] + CCCCNC(=O)OCC#CI [3-iodo-2-propynyl butylcarbamate (IPBC)],112 ± 9.7%,109 ± 4.1%
CCCCc1oc2ccc(NS(C)(=O)=O)cc2c1C(=O)c1ccc(OCCCN(CCCC)CCCC)cc1 [Dronedarone hydrochloride] + CCCCNC(=O)OCC#CI [3-iodo-2-propynyl butylcarbamate (IPBC)],6.51 ± 0.16%,3.25 ± 0.32%
CCCCC1=NC2(CCCC2)C(=O)N1Cc1ccc(-c2ccccc2-c2nnn[nH]2)cc1 [Irbesartan] + CCCCNC(=O)OCC#CI [3-iodo-2-propynyl butylcarbamate (IPBC)],96.6 ± 6.7%,95.8 ± 3.5%
COC(=O)C1=C(C)NC(C)=C(C(=O)OCCN(C)Cc2ccccc2)C1c1cccc([N+](=O)[O-])c1 (stereo not drawn) [Nicardipine hydrochloride] + CCCCNC(=O)OCC#CI [3-iodo-2-propynyl butylcarbamate (IPBC)],73.1 ± 1.6%,94.7 ± 2.2%
CCOC(=O)C1=C(C)NC(C)=C(C(=O)OC)C1c1cccc(Cl)c1Cl (stereo not drawn) [Felodipine] + CCCCNC(=O)OCC#CI [3-iodo-2-propynyl butylcarbamate (IPBC)],77.5 ± 8.3%,92.9 ± 1.9%
Cc1c(NC(C)C)c(=O)n(-c2ccccc2)n1C [Isopyrin hydrochloride] + CCCCNC(=O)OCC#CI [3-iodo-2-propynyl butylcarbamate (IPBC)],87 ± 2.5%,91.24 ± 0.63%
CCN(C(C)=O)c1cccc(-c2ccnc3c(C#N)cnn23)c1 [Zaleplon] + CCCCNC(=O)OCC#CI [3-iodo-2-propynyl butylcarbamate (IPBC)],81.009 ± 1e-14%,88.94 ± 0.42%
NS(=O)(=O)c1cc2c(cc1Cl)N=C(CSCc1ccccc1)NS2(=O)=O [Benzthiazide] + CCCCNC(=O)OCC#CI [3-iodo-2-propynyl butylcarbamate (IPBC)],89.9 ± 0.32%,94.8 ± 1.3%
CC1(C)S[C@@H]2[C@H](NC(=O)Cc3ccccc3)C(=O)N2[C@H]1C(=O)O [Benzathine benzylpenicillin] + CCCCNC(=O)OCC#CI [3-iodo-2-propynyl butylcarbamate (IPBC)],102 ± 12%,98 ± 9.9%

SMILES,growth yield (40 h),growth yield (72 h)
COCCOC(=O)C1=C(C)NC(C)=C(C(=O)OC(C)C)C1c1cccc([N+](=O)[O-])c1 (stereo not drawn) [Nimodipine] + CCCCNC(=O)OCC#CI [3-iodo-2-propynyl butylcarbamate (IPBC)],79.7 ± 7.9%,87.3 ± 1.3%
Clc1ccc(C(Cn2ccnc2)OCc2ccsc2Cl)c(Cl)c1 (stereo not drawn) [Tioconazole] + CCCCNC(=O)OCC#CI [3-iodo-2-propynyl butylcarbamate (IPBC)],3.65 ± 0.16%,2.52%
CCCCOc1cc(C(=O)NCCN(CC)CC)c2ccccc2n1 [Dibucaine] + CCCCNC(=O)OCC#CI [3-iodo-2-propynyl butylcarbamate (IPBC)],85 ± 1.4%,94.18 ± 0.21%
CC(=O)N(CC(O)CO)c1c(I)c(C(=O)NCC(O)CO)c(I)c(C(=O)NCC(O)CO)c1I (stereo not drawn) [Iohexol] + CCCCNC(=O)OCC#CI [3-iodo-2-propynyl butylcarbamate (IPBC)],91.2 ± 8.3%,93.7 ± 5.6%
O=C(OCC(O)CO)c1ccccc1Nc1ccnc2cc(Cl)ccc12 (stereo not drawn) [Glafenine hydrochloride] + CCCCNC(=O)OCC#CI [3-iodo-2-propynyl butylcarbamate (IPBC)],84.3 ± 2.4%,97.3 ± 1.3%
"CCC1(c2ccc(N)cc2)CCC(=O)NC1=O (stereo not drawn) [Glutethimide, para-amino] + CCCCNC(=O)OCC#CI [3-iodo-2-propynyl butylcarbamate (IPBC)]",111 ± 4.1%,112 ± 4.5%
Cc1c(N)c(=O)n(-c2ccccc2)n1C [Ampyrone] + CCCCNC(=O)OCC#CI [3-iodo-2-propynyl butylcarbamate (IPBC)],104 ± 3.8%,105 ± 1.8%
CN(CCOc1ccc(NS(C)(=O)=O)cc1)CCc1ccc(NS(C)(=O)=O)cc1 [Dofetilide] + CCCCNC(=O)OCC#CI [3-iodo-2-propynyl butylcarbamate (IPBC)],88.79 ± 0.79%,90.3 ± 2%
NS(=O)(=O)c1cc2c(cc1Cl)NC(CC1CCCC1)NS2(=O)=O (stereo not drawn) [Cyclopenthiazide] + CCCCNC(=O)OCC#CI [3-iodo-2-propynyl butylcarbamate (IPBC)],88.8 ± 1.4%,98.48 ± 0.32%
CC1(C)S[C@@H]2[C@H](NC(=O)Cc3ccccc3)C(=O)N2[C@H]1C(=O)O [Benzylpenicillin sodium] + CCCCNC(=O)OCC#CI [3-iodo-2-propynyl butylcarbamate (IPBC)],82.1 ± 6.2%,97.1 ± 6.1%
COC(=O)C1=C(C)NC(C)=C(C(=O)OC)C1c1ccccc1[N+](=O)[O-] [Nifedipine] + CCCCNC(=O)OCC#CI [3-iodo-2-propynyl butylcarbamate (IPBC)],42.41 ± 0.16%,55.48 ± 0.52%
COc1cccc(N(C)C(=S)Oc2ccc3c(c2)CCCC3)n1 [Liranaftate] + CCCCNC(=O)OCC#CI [3-iodo-2-propynyl butylcarbamate (IPBC)],0%,0%
O=C(O)/C=C/c1ccc(Cn2ccnc2)cc1 [Ozagrel hydrochloride] + CCCCNC(=O)OCC#CI [3-iodo-2-propynyl butylcarbamate (IPBC)],105 ± 12%,103 ± 8.7%
CC(NC(C)(C)C)C(=O)c1cccc(Cl)c1 (stereo not drawn) [Bupropion hydrochloride] + CCCCNC(=O)OCC#CI [3-iodo-2-propynyl butylcarbamate (IPBC)],92.1 ± 5.4%,98.5 ± 3%
CCCCc1nc(Cl)c(CO)n1Cc1ccc(-c2ccccc2-c2nnn[nH]2)cc1 [Losartan] + CCCCNC(=O)OCC#CI [3-iodo-2-propynyl butylcarbamate (IPBC)],98.3 ± 6.2%,96.7 ± 5.7%
Clc1ccc(CSC(Cn2ccnc2)c2ccc(Cl)cc2Cl)cc1 (stereo not drawn) [Sulconazole nitrate] + CCCCNC(=O)OCC#CI [3-iodo-2-propynyl butylcarbamate (IPBC)],3.02 ± 0.16%,2.41 ± 0.1%
CCCCOc1cc(C(=O)OCCN(CC)CC)ccc1N [Benoxinate hydrochloride] + CCCCNC(=O)OCC#CI [3-iodo-2-propynyl butylcarbamate (IPBC)],84.82 ± 0.64%,91.24 ± 0.63%
CC[C@@H](CO)NC(=O)[C@@H]1C=C2c3cccc4[nH]cc(c34)C[C@H]2N(C)C1 [Methylergometrine maleate] + CCCCNC(=O)OCC#CI [3-iodo-2-propynyl butylcarbamate (IPBC)],79.7 ± 4.8%,88 ± 2%
CCCCCCCN(CC)CCCC(O)c1ccc(NS(C)(=O)=O)cc1 (stereo not drawn) [Ibutilide fumarate] + CCCCNC(=O)OCC#CI [3-iodo-2-propynyl butylcarbamate (IPBC)],85 ± 1.4%,88.1 ± 0.63%
